Data: the OligoGym collection

Molecular target: CD40
Test: pooled miR-30 sensor sort-seq; sequence = guide strand
Conditions: shRNA
Note: reference of the scale not given here.

| Sequence | sensor-assay potency score (higher = more potent) |
| --- | --- |
| TGTAGCAATCTGCTTGACCCCA | -0.6 |
| TTCTGAGGTGCCCTTCTGCTGG | -1.42 |
| TATTGGTTGGCTTCTTGGCCAC | -0.723 |
| TTCTTCACAGGTGCAGATGGTG | -0.762 |
| TTTTTCTCTGCATGCAGTGGGT | -0.914 |
| TTTTCTCTGCATGCAGTGGGTG | -0.932 |
| TGGTTCTGGATGGACAGCGGTC | -1.56 |
| TACAGTGCCAGCCTTCTTCACA | -1.17 |
| TTTGATAAAGACCAGCACCAAG | -1.36 |
| TTGGTCTCACAGCTTGTCCAAG | -1.27 |
| ATTAGGTACTGTTTTTCTCTGC | -0.104 |
| TAGCAATCTGCTTGACCCCAAA | -1.28 |
| TTGGCATCCATGTAAAGTCTCC | -0.501 |
| TGACTGTTTATTAGGTACTGTT | -0.925 |
| TTTCAGTGAACTCTGTGCAGTC | 0.172 |
| TTCCGTTTCAGTGAACTCTGTG | 0.749 |
| TATTAGGTACTGTTTTTCTCTG | -0.885 |
| TCACTCACCAGTTTCTGTCCTG | 0.175 |
| ACAAAGAACAGCACTGACTGTT | 0.0373 |
| AAGAACAGCACTGACTGTTTAT | -1.08 |
| TCTCCTGCACTGGAGCAGCAGT | -1.54 |
| AACCCCTGTAGCAATCTGCTTG | -0.675 |
| TCCGTTTCAGTGAACTCTGTGC | -0.4 |

Molecular target: CD48
Test: as above
Conditions: shRNA

| Sequence | sensor-assay potency score (higher = more potent) |
| --- | --- |
| TTCTATCTTCTCAATTTTGATG | -0.753 |
| TATCACACATGACAGTTTCAAA | -1.19 |
| ATGTGTATCTCTATATCTCTGT | -0.19 |
| TTGCTGCTCACAGAATTGCTGA | -0.332 |
| TTCAAGCACACTGTTCTGGAGC | -0.656 |
| TAATGTTGTCACAATTTTGGGT | 0.114 |
| TCAATTTTGATGACAGGCTTGG | 0.186 |
| TCCCATTCTACAATCTTCTGGT | -0.143 |
| TAATTCAGCAGCATGCTTCTGG | 0.539 |
| TACTAGAAAACAACAAAGGGAT | -0.0806 |
| TGTAGTTTACAGACTCGCCAGG | -0.895 |
| TTGTTTGTAGTTCTCAGGCAGG | -0.932 |
| TTAACTTGAAAATCCTCGTTGA | 1.27 |
| TATACAGTCTCTGTCCTGGTGA | -0.4 |
| TTCTTGCTCATTCCCAGTCTTT | -1.11 |
